± gives the standard deviation of the averaged measurements.
system: Serratia marcescens K904 PosmB-luxCDABE reporter (pMQ747); experiment: PosmB-lux reporter fold induction (RLU/OD600 relative to no-compound control), highest over Biolog concentrations; higher = stronger reporter activation; conditions: ΔrcsB mutant CMS5177; 4 h
Description: (§1)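 Serratia marcescens K904 (wild type) or its isogenic ΔrcsB mutant, carrying the Rcs-dependent PosmB-luxCDABE reporter plasmid pMQ747, was grown in LB at OD600 0.1 in Biolog Phenotype MicroArray plates PM11-20 for 4 h at 30-32°C. Each compound is present at 3-4 proprietary concentrations (not stated); per the Fig. S1 legend the value given is the highest fold over those wells. Three independent trials.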

Structure (SMILES)	PosmB-lux reporter fold induction
CN(C)[C@@H]1C(O)=C(C(N)=O)C(=O)[C@@]2(O)C(O)=C3C(=O)c4c(O)ccc(Cl)c4[C@@H](O)[C@H]3C[C@@H]12 [Demeclocycline] (Biolog plate: PM11, well positions: D5-8)	1.59 ± 0.14
Cn1nnnc1SCC1=C(C(=O)O)N2C(=O)[C@@H](NC(=O)[C@H](OC=O)c3ccccc3)[C@H]2SC1 [cefamandole nafate] (Biolog plate: PM17, well positions: G5-8)	1.52 ± 0.36
CC1(C)S[C@@H]2[C@H](NC(=O)C(C(=O)O)c3ccccc3)C(=O)N2[C@H]1C(=O)O (stereo partly drawn) [Carbenicillin] (Biolog plate: PM14, well positions: G5-8)	1.05 ± 0.096
O.O=S(=O)([O-])[O-].O=S(=O)([O-])[O-].O=S(=O)([O-])[O-].[Al+3].[Al+3] [aluminum sulfate] (Biolog plate: PM16, well positions: F9-12)	1.54 ± 0.56
COc1ccc(CO)cc1OC [3,4-Dimethoxy-benzyl alcohol] (Biolog plate: PM15, well positions: F1-4)	1.65 ± 0.64
CCCCCCCCCCCC[N+](C)(C)CCCS(=O)(=O)[O-] [lauryl sulfobetaine] (Biolog plate: PM19, well positions: G1-4)	1.4 ± 0.45
Oc1c(Cl)cc(Cl)c(Cl)c1Cc1c(O)c(Cl)cc(Cl)c1Cl [hexa-chlorophene] (Biolog plate: PM20, well positions: E9-12)	0.997 ± 0.31
Nc1ccc(S(=O)(=O)Nc2ncccn2)cc1 [Sulfadiazine] (Biolog plate: PM12, well positions: E5-8)	1.84 ± 0.29
[Cl][Mn][Cl] [Manganese chloride] (Biolog plate: PM13, well positions: G5-8)	1.41 ± 0.043
CC1(C)S[C@@H]2[C@H](NC(=O)[C@H](N)c3ccc(O)cc3)C(=O)N2[C@H]1C(=O)O [Amoxicillin] (Biolog plate: PM11, well positions: B1-4)	0.968 ± 0.11
CC(=O)O[C@H]1C[C@@]2(C)[C@@H](C[C@@H](O)[C@H]3[C@@]4(C)CC[C@@H](O)[C@@H](C)[C@@H]4CC[C@@]32C)/C1=C(\CCC=C(C)C)C(=O)O [Fusidic acid] (Biolog plate: PM15, well positions: C5-8)	1.43 ± 0.16
C[n+]1c2cc(N)ccc2cc2ccc(N)cc21.Nc1ccc2cc3ccc(N)cc3nc2c1 [Acriflavine] (Biolog plate: PM14, well positions: A2-4)	2.05 ± 0.23
O=C(O)CN(CCOCCOCCN(CC(=O)O)CC(=O)O)CC(=O)O (Biolog plate: PM14, well positions: H1-4)	1.53 ± 0.51
CN[C@H](CC(C)C)C(=O)N[C@H]1C(=O)N[C@@H](CC(N)=O)C(=O)N[C@H]2C(=O)N[C@H]3C(=O)N[C@H](C(=O)N[C@H](C(=O)O)c4cc(O)cc(O)c4-c4cc3ccc4O)[C@H](O)c3ccc(c(Cl)c3)Oc3cc2cc(c3O[C@@H]2O[C@H](CO)[C@@H](O)[C@H](O)[C@H]2O[C@H]2C[C@](C)(N)[C@H](O)[C@H](C)O2)Oc2ccc(cc2Cl)[C@H]1O [Vancomycin] (Biolog plate: PM12, well positions: C5-8)	1.21 ± 0.36
CNC(C)C1CCC(N)C(OC2C(N)CC(N)C(OC3OCC(C)(O)C(NC)C3O)C2O)O1 (stereo not drawn) [Gentamicin] (Biolog plate: PM11, well positions: G5-8)	1.47 ± 0.41
CSc1ccc2c(c1)N(CCC1CCCCN1C)c1ccccc1S2 (stereo not drawn) [thioridazine] (Biolog plate: PM20, well positions: C1-4)	1.11 ± 0.088
CN1CCN(CCCN2c3ccccc3Sc3ccc(C(F)(F)F)cc32)CC1 [Trifluoperazine] (Biolog plate: PM13, well positions: G9-12)	1.43 ± 0.36
O=c1ccc2ccccc2o1 [coumarin] (Biolog plate: PM19, well positions: A9-12)	0.853 ± 0.16
CN[C@@H]1[C@H](O[C@H]2[C@H](O[C@H]3[C@H](O)[C@@H](O)[C@H](N=C(N)N)[C@@H](O)[C@@H]3N=C(N)N)O[C@@H](C)[C@]2(O)C=O)O[C@@H](CO)[C@H](O)[C@H]1O [streptomycin] (Biolog plate: PM16, well positions: E1-4)	1.98 ± 0.69

system: Serratia marcescens K904 PosmB-luxCDABE reporter (pMQ747); experiment: PosmB-lux reporter fold induction (RLU/OD600 relative to no-compound control), highest over Biolog concentrations; higher = stronger Rcs reporter activation; conditions: wild type K904; 4 h
Description: as §1

Structure (SMILES)	PosmB-lux reporter fold induction
CO[C@@H]1[C@@H](O[C@@H]2O[C@H](C)[C@@H](O[C@H]3C[C@@](C)(O)[C@@H](OC(=O)CC(C)C)[C@H](C)O3)[C@H](N(C)C)[C@H]2O)[C@@H](CC=O)C[C@@H](C)[C@@H](O)/C=C/C=C/C[C@@H](C)OC(=O)C[C@H]1OC(C)=O [josamycin] (Biolog plate: PM19, well positions: A2-4)	1.27 ± 0.74
[Cl][Mn][Cl] [Manganese chloride] (Biolog plate: PM13, well positions: G5-8)	1.25 ± 0.2
CNC(C)C1CCC(N)C(OC2C(N)CC(N)C(OC3OCC(C)(O)C(NC)C3O)C2O)O1 (stereo not drawn) [Gentamicin] (Biolog plate: PM11, well positions: G5-8)	1.41 ± 0.081
O=c1ccc2ccccc2o1 [coumarin] (Biolog plate: PM19, well positions: A9-12)	1.03 ± 0.14

Reference: the supplement of paper PMC9942566
